These results are taken from PubChem BioAssay.

Molecules are shown by their SMILES. Active and inactive are the calls of the source.

For one assay, the system named is Wnt5a (protein binding on small-molecule microarray). Description: Wnt5a binders on small-molecule microarray, primary screen, biophysical, 635/667 nm fluorescence (AID 1142).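 Also: fluorescence read at 667 nm with signal to noise per printed feature.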 Conditions: 635 nm fluorescence, higher = more signal.
For `C[N+](C)(C)CCCC[C@@H]1NC(=O)[C@H]2C[C@@H](C(=O)NCCCCCCNC(=O)CS)[C@@H](c3ccc(O)cc3)N2C1=O`, the composite z-score was -0.195.

Compound `COC(=O)C(CC#Cc1ccc2c(c1)[C@]1(C(=O)N2)[C@H](c2ccccc2OCCO)N2[C@H](c3ccccc3)[C@H](c3ccccc3)OC(=O)[C@H]2[C@@H]1C(=O)O)C(=O)OC` gave a composite z-score of 0.231.

For the compound `NCCCCCNC(=O)[C@H]1C[C@H]2C(=O)N3CCC[C@H]3C(=O)N2[C@H]1c1ccc(O)cc1`, the composite z-score turned out to be 0.354.

Compound `C=CCC(OC(C)=O)[C@@H]1[C@@H](N(Cc2ccc(-c3ccccc3)cc2)C(=O)Cc2ccc(F)cc2)c2cc(OCCCO)ccc2N1C(=O)c1ccc2ccccc2c1` (stereo not given in full) displayed a composite z-score of -0.121.

Regarding `CCOc1ccc(N2C(=O)CSC2c2cccc([N+](=O)[O-])c2)cc1` (stereo not given), the composite z-score came to 0.124.

In the case of `C=C(CCCC)/C(=C/C[C@H](OC(C)=O)c1ccccc1OCCO)c1cnc2ccccc2c1`, the composite z-score was 0.382.

In the case of `C=CC[C@]1(C(N)=O)COC(c2ccc(OCCCO)cc2)=N1`, the composite z-score is 0.469.

Take `COCCOC(=O)N1C(=O)[C@@]2(c3cc(C#CC4=CCCCC4)ccc31)[C@H](C(N)=O)[C@H]1C(=O)O[C@H](c3ccccc3)[C@H](c3ccccc3)N1[C@@H]2c1ccc(O)cc1`: the composite z-score worked out at 0.838.

The compound `O=C1O[C@@H](c2ccccc2)[C@@H](c2ccccc2)N2[C@@H](c3ccc(OCCO)cc3)[C@]3(C(=O)Nc4ccc(C#CC5=CCCCC5)cc43)[C@@H](C(=O)N3CCCCCCC3)[C@H]12` came in with a composite z-score of 1.18.

`COc1ccc([Si](C)(C)[C@@H]2[C@@H](CCn3cc([C@H](O)c4ccccc4)nn3)O[C@]3(C(=O)N(Cc4cccc(N5CCC5=O)c4)c4ccccc43)[C@H]2C)cc1` had a composite z-score of -0.166.

Tested on in the next assay: not listed separately
Description: cell viability in Huh7 cells, primary screen, cytotoxicity control for HCV replication inhibitor project, CellTiter-Glo luminescence, basal, 48 h (AID 1143).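 Also: Huh7 hepatoma cells carrying a hepatitis C replication reporter with no stimulus; test concentration not given here.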 Conditions: Huh7 HCV replicon, higher = more signal, called active from +8 up or from −8 down. On the technique in general: In ATP-based viability assays light output follows the ATP content of the culture.
As to `COc1ccc([Si](C)(C)[C@@H]2[C@@H](CCO)O[C@]3(C(=O)N(Cc4cccc(N5CCOC5=O)c4)c4ccccc43)[C@H]2C)cc1`, the z-score was -5.47 (inactive).

For the compound `COCCOC(=O)N1C(=O)[C@@]2(c3ccccc31)[C@H](C(N)=O)[C@H]1C(=O)O[C@H](c3ccccc3)[C@H](c3ccccc3)N1[C@@H]2c1ccc(O)cc1`, the z-score was -2.51 (inactive).

Turning to `O=C1C[C@@](C(=O)NCc2ccccc2)(c2ccc([N+](=O)[O-])cc2)[C@@H](c2ccc(CO)cc2)N1CC12CC3CC(CC(C3)C1)C2`, the z-score is -4.73 (inactive).

As for `COCC(=C=CC[C@H](O)c1cccc(OCCO)c1)CCO`, the z-score is 0.15 (inactive).

Regarding `COCCCNC(=O)[C@@]1(Cc2ccccc2CN=[N+]=[N-])N=C(c2ccc(OCCCO)cc2)O[C@H]1c1ccccc1CN=[N+]=[N-]`, the z-score was -5.48 (inactive).

For the compound `COC(=O)[C@]1(Cc2ccccc2)N=C(c2ccc(OCCCO)cc2)O[C@@H]1c1ccccc1N=[N+]=[N-]`, the z-score was -5.26 (inactive).

In the case of `COC(=O)[C@@]1(Cc2ccc(F)cc2)[C@H]2c3cc(C(=O)N(C)C)n(Cc4ccc(C)o4)c3C[C@H]2CN1C(=O)c1ccccc1`, the z-score was -2.07 (inactive).

Regarding `CC(C)=CCCC(C)=CC(O)C1C=CC2C(=O)N(c3ccccc3)C(=O)C2N1Nc1ccc(C(C)C)cc1` (stereo not given), the z-score was -0.11 (inactive).

Turning to `COc1ccccc1CN1C(=O)c2ccccc2[C@@H](C(=O)NCc2ccccc2)[C@@H]1c1ccc(CO)cc1`, the z-score is -0.107 (inactive).

Regarding `CC#CC(=O)Oc1ccc(Br)cc1C=CC(=O)OCC`, the z-score is -2.98 (inactive).

`O=C(NC1CC1)[C@@H]1c2ccccc2C(=O)N(C2Cc3ccccc3C2)[C@H]1c1ccc(CO)cc1`: the z-score was 0.192 (inactive).

In the case of `COCCCNC(=O)[C@@H]1c2ccccc2C(=O)N(Cc2ccccc2OC)[C@H]1c1ccc(CO)cc1`, the z-score was -4.79 (inactive).

In the case of `O=C(O)[C@H](Cc1ccccc1)n1cc(-c2ccccc2)nn1`, the z-score is 0.594 (inactive).

On to `C=CC[C@]1(C(=O)NCc2ccccc2)N=C(c2ccc(OCCCO)cc2)O[C@H]1c1ccccc1CN=[N+]=[N-]`, for which the z-score was -3.52 (inactive).

In the case of `CN1C(=O)C2C=CC(C(O)c3ccc(F)cc3)N(N(c3ccccc3)c3ccccc3)C2C1=O` (stereo not given), the z-score is 0.319 (inactive).

With `C=CCC(OC(C)=O)[C@@H]1[C@@H](N(Cc2ccc(-c3cccc(C(F)(F)F)c3)o2)C(=O)Cc2ccc(OC)cc2)c2cc(OCCCO)ccc2N1C(=O)c1ccc2ccccc2c1` (stereo not given in full), the z-score was -1.54 (inactive).

For the compound `CN(C)CCCCCCNC(=O)[C@@H]1C[C@@H]2C(=O)N[C@@H](CCCC[N+](C)(C)C)C(=O)N2[C@@H]1c1ccc(O)cc1`, the z-score was -0.217 (inactive).

In the case of `CC(C)CNC(=O)[C@@]1(Cc2ccccc2I)c2ccccc2C(=O)N(Cc2ccccc2C(F)(F)F)[C@H]1c1ccc(CO)cc1`, the z-score is 0.0523 (inactive).

For `C=CC[C@]1(C(N)=O)N=C(c2ccc(OCCCO)cc2)O[C@H]1c1ccccc1`, the z-score is -1.01 (inactive).

`COCCCNC(=O)[C@@]1(Sc2ccc(C)cc2)CC(=O)N(Cc2ccccc2Cl)[C@@H]1c1ccc(CO)cc1`: the z-score is -4.58 (inactive).

For the compound `CCCC=C(CCC)[C@@H](NC(=O)OCC(C)C)c1ccccc1`, the z-score is -3.28 (inactive).

For the compound `OCC1C=C(/C=C/c2ccccc2)CN1Cc1ccccc1Br` (stereo not given), the z-score was -2.1 (inactive).

As to `CN1C(=O)C2C=CC(C(O)C=Cc3ccc([N+](=O)[O-])cc3)N(Nc3ccccc3)C2C1=O` (stereo not given), the z-score was -0.143 (inactive).

In the case of `COC(=O)[C@@]1(Cc2ccccc2)[C@H]2c3cc(C(=O)N4CCCC4)n(Cc4ccc(O)c(OC)c4)c3C[C@H]2CN1C(=O)c1ccccc1`, the z-score is -2.34 (inactive).

Consider `CN(C)CCCCCCNC(=O)[C@@H]1C[C@@H]2C(=O)N3CCC[C@H]3C(=O)N2[C@@H]1c1ccc(O)cc1`, for which the z-score is -0.892 (inactive).

As to `C[N+](C)(C)CCCC[C@@H]1NC(=O)[C@H]2C[C@@H](C(=O)NCCCCCCNC(=O)CS)[C@@H](c3ccc(O)cc3)N2C1=O`, the z-score is -0.798 (inactive).

With `COC(=O)C(CC#Cc1ccc2c(c1)[C@]1(C(=O)N2)[C@H](c2ccccc2OCCO)N2[C@H](c3ccccc3)[C@H](c3ccccc3)OC(=O)[C@H]2[C@@H]1C(=O)O)C(=O)OC`, the z-score is -0.323 (inactive).

On to `NCCCCCNC(=O)[C@H]1C[C@H]2C(=O)N3CCC[C@H]3C(=O)N2[C@H]1c1ccc(O)cc1`, for which the z-score is 0.173 (inactive).

In the case of `C=CCC(OC(C)=O)[C@@H]1[C@@H](N(Cc2ccc(-c3ccccc3)cc2)C(=O)Cc2ccc(F)cc2)c2cc(OCCCO)ccc2N1C(=O)c1ccc2ccccc2c1` (stereo not given in full), the z-score is 0.0038 (inactive).

`CCOc1ccc(N2C(=O)CSC2c2cccc([N+](=O)[O-])c2)cc1` (stereo not given): the z-score is -0.689 (inactive).

As to `C=C(CCCC)/C(=C/C[C@H](OC(C)=O)c1ccccc1OCCO)c1cnc2ccccc2c1`, the z-score is -1.45 (inactive).

For `C=CC[C@]1(C(N)=O)COC(c2ccc(OCCCO)cc2)=N1`, the z-score was -1.33 (inactive).

As for `COCCOC(=O)N1C(=O)[C@@]2(c3cc(C#CC4=CCCCC4)ccc31)[C@H](C(N)=O)[C@H]1C(=O)O[C@H](c3ccccc3)[C@H](c3ccccc3)N1[C@@H]2c1ccc(O)cc1`, the z-score was -4.06 (inactive).

On to `O=C1O[C@@H](c2ccccc2)[C@@H](c2ccccc2)N2[C@@H](c3ccc(OCCO)cc3)[C@]3(C(=O)Nc4ccc(C#CC5=CCCCC5)cc43)[C@@H](C(=O)N3CCCCCCC3)[C@H]12`, for which the z-score is -2.05 (inactive).

Take `COc1ccc([Si](C)(C)[C@@H]2[C@@H](CCn3cc([C@H](O)c4ccccc4)nn3)O[C@]3(C(=O)N(Cc4cccc(N5CCC5=O)c4)c4ccccc43)[C@H]2C)cc1`: the z-score is -2.43 (inactive).
